Experiment [1] is described as follows: qHTS assay to identify small molecule agonists of the NFkB signaling pathway (AID 1159509; active means well fitted curve in the direction sought with a large enough effect in the signal ratio in the repeat runs, not every such curve was filed as active; the % refers to the signal ratio). Put shortly: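 After overnight attachment, reporter cells received test compounds, DMSO or positive controls and were incubated 5 hr at 37 C. FRET substrate was then added for 1.5 hr at room temperature before dual-emission fluorescence reading.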
For orientation: Quantitative high-throughput screening tests each substance at several concentrations.

Experiment [2] is described as follows: qHTS assay to identify small molecule agonists of the NFkB signaling pathway - cell viability counter screen (AID 1159515; calls by dose curve; further: nearly all actives have a fitted effect of over 55% in size; further: potency means the concentration at half of the fitted maximal effect). The method, boiled down:
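Multiplexed viability readout: after the 5 hr compound exposure and 1.5 hr FRET substrate step, CellTiter-Glo reagent went into the same NFkB-bla ME-180 wells; ATP luminescence was measured after 30 min at room temperature.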

Experiment [3] addresses Nuclear receptor ROR-gamma (Homo sapiens) (UniProt P51449). Description: qHTS assay to identify small molecule antagonists of the retinoid-related orphan receptor gamma (ROR-gamma) signaling pathway (AID 1159521; further: nearly all actives have a fitted effect of over 50% in size; further: potency means the concentration at half of the fitted maximal effect). The method, boiled down:
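CHO cells expressing RORγ under a TET-on promoter, luciferase under RORE control. Dox 1 uM final, 16 h; compounds added 2 h prior. Luminescence decrease measured.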

The nature of experiment [4]: qHTS assay to identify small molecule agonists of the AP-1 signaling pathway - cell viability counter screen (AID 1159525; calls by dose curve; further: nearly all actives have a fitted effect of over 55% in size; further: potency means the concentration at half of the fitted maximal effect). The method, boiled down: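 ME-180 AP-1-bla, 2500 cells/well, Opti-MEM + 0.5% dialyzed FBS; overnight 37 °C; cpd 15-pt titration, 5 h 37 °C; CellTiter-Glo 30 min RT; luminescence read; normalised to TOAB and DMSO controls.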
The target in experiment [5] is Retinoic acid receptor RXR-alpha (Homo sapiens) (UniProt P19793). The experiment is described as follows: qHTS assay to identify small molecule agonists of the RXR signaling pathway (AID 1159527; calls by dose curve; further: nearly all actives have a fitted effect of over 35% in size). The method, boiled down: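 Beta-lactamase reporter assay, agonist format. Engineered HEK 293T line, charcoal-stripped FBS at 2%, overnight (16 hr) exposure, fluorescence at 460 and 530 nm after 405 nm excitation.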
Retinoic acid receptor RXR-alpha (Homo sapiens), sequence (P19793 whole entry, looked up): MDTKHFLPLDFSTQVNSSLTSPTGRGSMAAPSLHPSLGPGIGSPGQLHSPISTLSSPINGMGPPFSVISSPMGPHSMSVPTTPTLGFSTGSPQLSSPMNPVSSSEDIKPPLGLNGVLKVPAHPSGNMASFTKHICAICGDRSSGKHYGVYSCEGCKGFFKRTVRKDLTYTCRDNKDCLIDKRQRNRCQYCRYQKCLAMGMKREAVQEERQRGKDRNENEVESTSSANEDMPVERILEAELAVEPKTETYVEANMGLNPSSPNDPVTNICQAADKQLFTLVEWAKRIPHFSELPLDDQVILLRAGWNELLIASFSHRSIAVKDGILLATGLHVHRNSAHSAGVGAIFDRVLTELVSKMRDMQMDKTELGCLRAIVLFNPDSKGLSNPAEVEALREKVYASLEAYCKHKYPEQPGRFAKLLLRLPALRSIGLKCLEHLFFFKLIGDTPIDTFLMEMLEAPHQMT

A short description of experiment [6]: qHTS assay to identify small molecule agonists of the RXR signaling pathway - cell viability counter screen (AID 1159529). Further: nearly all actives have a fitted effect of over 50% in size. Further: potency means the concentration at half of the fitted maximal effect. Put shortly: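 Same-well viability check after the LiveBLAzer FRET read: CellTiter-Glo added, luminescence measured after 30 min at room temperature. Reporter HEK 293T cells had been treated with compounds for 16 hr following a 5 hr preincubation.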

Experiment [7] in a line: qHTS assay to identify small molecule antagonists of the retinoid acid receptor (RAR) signaling pathway - cell viability counter screen (AID 1159551). Further: nearly all actives have a fitted effect of over 35% in size. Further: potency means the concentration at half of the fitted maximal effect. The method, boiled down:
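Cytotoxicity counter screen in C3RL4 cells: 6 h compound exposure with 1 uM retinol (final), viability from cellular ATP by luminescence.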

Experiment [8] in a line: qHTS assay to identify small molecule antagonists of the retinoic acid receptor (RAR) signaling pathway (AID 1159552; further: nearly all actives have a fitted effect of over 50% in size; further: potency means the concentration at half of the fitted maximal effect). The method, boiled down: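 Readout: luciferase luminescence, 30 min post-reagent at RT. Setup: C3RL4 RARE reporter cells, compounds plus retinol 1 uM final, 6 hr incubation at 37 C and 5% CO2.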
Experiment [9] is described as follows: qHTS assay to identify small molecule agonists of the AP-1 signaling pathway (AID 1159526; calls by dose curve).
A short description of experiment [10]: qHTS assay to identify small molecule agonists of the retinoic acid receptor (RAR) signaling pathway (AID 1159553). Conditions: C3RL4 RARE luciferase reporter, agonist, 6 h; activation: at 73.3 µM (top of the series). The method, boiled down: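 Agonist activity was scored in C3RL4 cells bearing a retinoic acid response element luciferase construct. Cells were treated with compounds for 6 hr at 37 C, and luciferase signal was measured as luminescence.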

Experiment [11] in a line: qHTS assay to identify small molecule antagonists of the vitamin D receptor (VDR) signaling pathway - cell viability counter screen (AID 743225). Further: nearly all actives have a fitted effect of over 50% in size. Further: potency means the concentration at half of the fitted maximal effect. Put shortly: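 Luminescent cell viability (CellTiter-Glo) in VDR-bla HEK 293T cells after 16 h compound exposure at 37C in the presence of 3 nM final 1-alpha,25-dihydroxy vitamin D3.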
Experiment [12] in a line: qHTS assay to identify small molecule agonists of the endoplasmic reticulum stress response signaling pathway (AID 1159516; active means well fitted activation curve with a large enough effect in the signal ratio in the repeat runs, not every such curve was filed as active; the % refers to the signal ratio). Put shortly: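 Tox21 10K library screened in quantitative HTS format on ESRE-bla HeLa cells, a beta-lactamase reporter under ER stress response element control; 5 hr treatment, FRET read.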
Experiment [13] in a line: qHTS assay to identify small molecule agonists of the endoplasmic reticulum stress response signaling pathway - cell viability counter screen (AID 1159517; calls by dose curve; further: nearly all actives have a fitted effect of over 50% in size). The method, boiled down:
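Luminescence readout: CellTiter-Glo, 30 min RT, same wells as the ESRE-bla reporter read. HeLa ESRE-bla, 1,500 cells/well, o/n 37 C; cpd 5 hr 37 C/5% CO2.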

A short description of experiment [14]: qHTS assay to identify small molecule antagonists of the retinoid-related orphan receptor gamma (ROR-gamma) signaling pathway - cell viability counter screen (AID 1159520). Further: nearly all actives have a fitted effect of over 50% in size. The method, boiled down:
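Tet-on ROR gamma CHO cells (1,000/well) were plated 4 hr, given compounds in DMSO for 2 hr at 37 C, then induced with 1 uM final doxycycline for 16 hr. Viability was read as ATP by CellTiter-Glo luminescence after 30 min.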

Experiment [15] is described as follows: qHTS assay to identify small molecule antagonists of the estrogen related receptor (ERR) signaling pathway - cell viability counter screen (AID 1224818).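 Further: viability measured after 17.5 h of compound exposure.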 Put shortly:
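Cells carrying the ERR pathway reporter were seeded and incubated for 6 hours before compound addition. After a 17.5-hour exposure at 37 C, live-cell protease activity was measured by CellTiter-Fluor fluorescence following 30 minutes of incubation.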

Experiment [16] in a line: qHTS assay to identify small molecule antagonists of the estrogen related receptor (ERR) signaling pathway (AID 1224819). Put shortly: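 Compounds dissolved in DMSO were pin-transferred onto ERR cells that had been plated 6 h earlier, and cells were then incubated 18 h at 37 C; signal was luciferase luminescence via One-Glo.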
Experiment [17] in a line: qHTS assay to identify small molecule agonists of the estrogen related receptor (ERR) signaling pathway (AID 1224820). Put shortly:
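Quantitative HTS of the LOPAC library used NTP ERR reporter cells treated 18 h at 37 C. Signal is luminescence after One-Glo addition and a 30 min room-temperature incubation.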

Experiment [18] relates to estrogen-related receptor alpha (ERRalpha) with PGC-1alpha coactivator, human. Description: qHTS assay to identify small molecule antagonists of the estrogen related receptor signaling pathway with the pleiotropic PPARgamma coactivator (PGC) (AID 1224821; calls by dose curve). Put shortly:
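Quantitative HTS for antagonism: PGC/ERR cells received compounds after 6 h attachment and were incubated 18 h at 37 C, with luminescence (One-Glo) as the endpoint.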

A short description of experiment [19]: qHTS assay to identify small molecule antagonists of the estrogen related receptor signaling pathway with the pleiotropic PPARgamma coactivator (PGC) cell viability counter screen (AID 1224822;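 further: viability read after 17.5 h compound exposure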). The method, boiled down:
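Seed PGC/ERR cells (2,000/well); incubate 6 h at 37 C/5% CO2; pin-transfer compounds in DMSO; incubate 17.5 h at 37 C; add CellTiter-Fluor; after 30 min read fluorescence.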

A short description of experiment [20]: qHTS assay to identify small molecule agonists of the estrogen related receptor signaling pathway with the pleiotropic PPARgamma coactivator (PGC) (AID 1224823). Put shortly: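 Cell-based luciferase assay in the NTP-supplied PGC/ERR line, 2,000 cells/well; 18 h compound exposure at 37 C, luminescence after One-Glo.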

Results filed as inconclusive are left out. Unmarked numbers belong to inactive results. Active and inactive are the calls of the source. Unless noted, the call rests on the fitted dose curve; in most records, active means well fitted curve in the direction sought with a large enough effect in the repeat runs; inconclusive means weak or mixed curves; inactive means no such curve, though single readings can be large; an effect the other way counts as inactive or inconclusive.

On to `CN1C(=O)N(c2ccccc2Br)Cc2cnc(Nc3ccc4c(c3)OCC(CO)O4)nc21` (stereo unspecified), for which the Potency result in experiment [1], in experiment [2], in experiment [4] and in experiment [5] was “inactive” throughout. Moreover, the Potency was 54.5 µM (active) in experiment [3] and 0.245 µM (active) in experiment [6].

In the case of `Oc1ccc(Cl)c2cccnc12`, the Potency result in experiment [1], in experiment [2], in experiment [3], in [4], in experiment [7] and in [8] was “inactive” each time.

Regarding `C=C(C)[C@@H]1CCC2=CCC[C@@H](C)[C@]2(C)C1`, the Potency result in experiment [1], in experiment [2], in [4], in [9], in [7] and in [8] was “inactive” each time. The Potency result in experiment [10] is “inactive”.

With `C=COCC(C)C`, the Potency result in experiment [11], in experiment [1], in experiment [12], in experiment [13], in [14] and in experiment [3] was “inactive” throughout. Besides, the Potency entry in experiment [4], in [9], in experiment [5], in experiment [6], in experiment [7] and in experiment [8] was “inactive” in each case. Further, the Potency entry in [10] was “inactive”.

In the case of `CCn1cc(C(=O)O)c(=O)c2cc(F)c(N3CCNCC3)cc21`, the Potency entry in experiment [11], in experiment [1], in [12], in experiment [13], in experiment [14] and in [3] was “inactive” throughout. In addition, the Potency entry in experiment [4], in experiment [9], in experiment [5], in experiment [6], in [7] and in experiment [8] was “inactive” each time. In addition, the Potency result in [10] is “inactive”.

Take `CO[C@]1(NC(=O)CSC(F)F)C(=O)N2C(C(=O)O)=C(CSc3nnnn3CCO)CO[C@H]21`: the Potency entry in experiment [11], in experiment [1], in experiment [2], in experiment [4], in experiment [9] and in experiment [5] was “inactive” in each case. Moreover, the Potency result in experiment [6], in experiment [7], in experiment [8] and in experiment [10] was “inactive” each time.

As to `Cc1c(C)c2c(c(C)c1OC(=O)CCC(=O)OCCO)CC[C@@](C)(CCC[C@H](C)CCC[C@H](C)CCCC(C)C)O2`, the Potency in experiment [11] is 26.8 µM (active). Besides, the Potency result in experiment [1], in experiment [2], in experiment [14], in [4] and in [6] was “inactive” in each case.

In the case of `CCC1CO1` (stereo unspecified), the Potency result in experiment [11], in experiment [1], in experiment [12], in [13], in experiment [14] and in [3] was “inactive” each time. For the same molecule, the Potency result in experiment [4], in [9], in [5], in experiment [6], in [7] and in experiment [8] was “inactive” each time. The Potency entry in [10] is “inactive”.

Turning to `O=c1cc(-c2ccccc2)oc2ccc3ccccc3c12`, the Potency entry in experiment [1], in [3] and in [5] was “inactive” each time. The Potency in experiment [2] is 54.9 µM (active); in experiment [4], 24.5 µM (active); in experiment [6] it was 19.5 µM (active); in experiment [7] it was 24.3 µM (active).

As to `OCCN1CCN(CCCN2c3ccccc3Sc3ccc(Cl)cc32)CC1`, the Potency in experiment [11] is 23.9 µM (active); in [6] it was 16.9 µM (active); in [8] it was 29.8 µM (active). In addition, the Potency result in experiment [1] and in experiment [2] was “inactive” in each case. The outcome in experiment [15], in experiment [16], in experiment [17], in experiment [18], in [19] and in [20] was inactive.

`O=C(O)CCc1nc(-c2ccccc2)c(-c2ccccc2)o1`: the Potency result in [1], in experiment [2], in [3], in experiment [4], in experiment [9] and in [6] was “inactive” in each case. Also, the Potency result in [7] and in [10] was “inactive” throughout. Also, the result in [15], in experiment [16], in experiment [17], in experiment [18], in experiment [19] and in [20] was inactive.

Values taken from PubChem BioAssay (Tox21).
